In PubChem BioAssay (EPA / NIEHS) one finds outcome and AC50 data, which are given here for twelve compounds.

Test [1] can be described thus: ATG_NFI_CIS: Attagene CIS-FACTORIAL HepG2 Assay for human Nuclear Factor I (NFI) (AID 2282989). The conditions noted are these: HepG2 cis-regulatory reporter, NFI response element transcription; actives raise or lower the signal. The procedure, abridged:
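Read-out: reporter mRNA via RT-PCR plus capillary electrophoresis with fluorescence detection. Transiently transfected HepG2 (endogenous TF activity on cis promoters), 24 h compound exposure; gain or loss of signal fitted against DMSO.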

Test [2] deals with Myc proto-oncogene protein (Homo sapiens) (UniProt P01106). The test is described as follows: ATG_Myc_CIS: Attagene CIS-FACTORIAL HepG2 Assay for human Myelocytomatosis (Myc) Proto-Oncogene Transcription Factor (AID 2282990). The conditions noted are these: HepG2, Attagene cis-reporter transcription factor activity; actives raise or lower the signal. In outline:
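After 24 h chemical treatment of HepG2 cells carrying multiplexed cis-regulated reporter constructs, reporter transcripts quantified by RT-PCR and capillary electrophoresis of fluorescent fragments. Gain or loss fitted against DMSO baseline.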

The nature of test [3]: ATG_NRF2_ARE_CIS: Attagene CIS-FACTORIAL HepG2 Assay for human Nuclear Factor Erythroid 2 Related Factor 2 (NFR2) response to Antioxidant Response Elements (ARE) (AID 2282992).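 For AC50: reporter mRNA level measured by RT-PCR and capillary electrophoresis fluorescence.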 The note with it: HepG2 Attagene ARE/NRF2 reporter, transcription factor activity; actives raise or lower the signal. In outline: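 Fluorescence intensity of reporter-specific cDNA fragments, separated by capillary electrophoresis, reflects mRNA induction in transfected HepG2 cells at 24 h. Activity is fitted bidirectionally, DMSO serving as baseline.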

Test [4] in a line: ATG_Oct_MLP_CIS: Attagene CIS-FACTORIAL HepG2 Assay for human Octamer-Binding Transcription Factor (Oct) (AID 2282993). The conditions noted are these: HepG2 Attagene cis-factorial Oct reporter, mRNA; actives raise or lower the signal. In outline:
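Read-out: reporter mRNA via RT-PCR plus capillary electrophoresis of 6-FAM-labelled fragments. Transiently transfected HepG2, 24 h exposure, endogenous TF activity on cis elements. Gain or loss of signal fitted relative to DMSO.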

The target in test [5] is Cellular tumor antigen p53 (Homo sapiens) (UniProt P04637). The test can be described thus: ATG_p53_CIS: Attagene CIS-FACTORIAL HepG2 Assay for human p53 Transcription Factor (AID 2282994). The note with it: HepG2 p53 cis-element reporter, Attagene mRNA; actives raise or lower the signal. In outline: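 Transiently transfected HepG2 (multiple cis reporter transcription units); exposure 24 h; reporter RNA via RT-PCR, 6-FAM extension, 2 h HpaI digest at 37 C, CE detection; DMSO baseline.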
Cellular tumor antigen p53 (Homo sapiens), sequence (P04637 whole entry, looked up): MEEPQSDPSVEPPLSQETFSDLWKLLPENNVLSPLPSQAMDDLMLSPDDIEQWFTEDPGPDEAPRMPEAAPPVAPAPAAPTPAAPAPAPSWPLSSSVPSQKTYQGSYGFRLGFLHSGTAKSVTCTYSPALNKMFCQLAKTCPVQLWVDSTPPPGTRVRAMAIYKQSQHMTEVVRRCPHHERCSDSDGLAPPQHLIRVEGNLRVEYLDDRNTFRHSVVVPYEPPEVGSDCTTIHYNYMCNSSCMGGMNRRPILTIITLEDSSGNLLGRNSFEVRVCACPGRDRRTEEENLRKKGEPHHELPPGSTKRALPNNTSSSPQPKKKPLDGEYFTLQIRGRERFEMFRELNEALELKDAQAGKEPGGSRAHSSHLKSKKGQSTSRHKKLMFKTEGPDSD

Test [6] deals with Peroxisome proliferator-activated receptor gamma (Homo sapiens) (UniProt P37231). The test is described as follows: ATG_PPARg_TRANS: Attagene TRANS-FACTORIAL HepG2 Assay for human Peroxisome Proliferator-activated Receptor-gamma (PPARg) (AID 2283007; active = hit-call score of the fitted dose curve at least 0.9, where 1 is the maximum). In outline:
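Human hepatoma HepG2, transient MRTU transfection, 24 h treatment. mRNA reporter signal by RT-PCR plus capillary electrophoresis, fluorescence detection; fitted for increase over DMSO negative control.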

Test [7] has as its target Nuclear receptor subfamily 1 group I member 2 (Homo sapiens) (UniProt O75469). The test is described as follows: ATG_PXR_TRANS: Attagene TRANS-FACTORIAL HepG2 Assay for human Pregnane X Receptor (PXR) (AID 2283008; active = hit-call score of the fitted dose curve at least 0.9, where 1 is the maximum). In outline:
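Transient HepG2 transfectants carrying multiplexed reporter transcription units; PXR activity read through a Gal4 chimera. 24 h exposure. RT-PCR/CE fluorescence; upward curve fit referenced to DMSO.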

Test [8] concerns the target human Retinoic Acid Receptor gamma (RARg), RARG (gene 5916) (UniProt P13631). The test is described as follows: ATG_RARg_TRANS: Attagene TRANS-FACTORIAL HepG2 Assay for human Retinoic Acid Receptor gamma (RARg) (AID 2283009; active = hit-call score of the fitted dose curve at least 0.9, where 1 is the maximum). The procedure, abridged: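 Transactivation of exogenous RARg-Gal4 fusion measured as reporter transcript induction after 24 h in transfected HepG2 cells. RNA reverse-transcribed, amplified, fluorescently labeled and resolved by capillary electrophoresis; increase relative to DMSO.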

For test [9], the target named is human RAR-related Orphan Receptor beta (RORb), RORB (gene 6096) (UniProt Q92753). The test is described as follows: ATG_RORb_TRANS: Attagene TRANS-FACTORIAL HepG2 Assay for human RAR-related Orphan Receptor beta (RORb) (AID 2283010; active = hit-call score of the fitted dose curve at least 0.9, where 1 is the maximum). In outline:
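Read-out is reporter mRNA induction, quantified by RT-PCR with fluorescent capillary electrophoresis, 24 h post-dose in transiently transfected HepG2 expressing exogenous NR-Gal4 chimera. Activity fitted upward versus DMSO.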

Test [10] deals with human RAR-related Orphan Receptor gamma (RORg), RORC (gene 6097) (UniProt P51449). The test is described as follows: ATG_RORg_TRANS: Attagene TRANS-FACTORIAL HepG2 Assay for human RAR-related Orphan Receptor gamma (RORg) (AID 2283011; active = hit-call score of the fitted dose curve at least 0.9, where 1 is the maximum). In outline: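 Reporter transcripts from a transfected RORg-GAL4 chimera in HepG2 cells were quantified 24 h after dosing by RT-PCR, 6-FAM labelling, HpaI digestion and capillary electrophoresis; increases over DMSO baseline were fitted.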
human RAR-related Orphan Receptor gamma (RORg), RORC (gene 6097), sequence (P51449 whole entry, looked up, the tested form may be a part): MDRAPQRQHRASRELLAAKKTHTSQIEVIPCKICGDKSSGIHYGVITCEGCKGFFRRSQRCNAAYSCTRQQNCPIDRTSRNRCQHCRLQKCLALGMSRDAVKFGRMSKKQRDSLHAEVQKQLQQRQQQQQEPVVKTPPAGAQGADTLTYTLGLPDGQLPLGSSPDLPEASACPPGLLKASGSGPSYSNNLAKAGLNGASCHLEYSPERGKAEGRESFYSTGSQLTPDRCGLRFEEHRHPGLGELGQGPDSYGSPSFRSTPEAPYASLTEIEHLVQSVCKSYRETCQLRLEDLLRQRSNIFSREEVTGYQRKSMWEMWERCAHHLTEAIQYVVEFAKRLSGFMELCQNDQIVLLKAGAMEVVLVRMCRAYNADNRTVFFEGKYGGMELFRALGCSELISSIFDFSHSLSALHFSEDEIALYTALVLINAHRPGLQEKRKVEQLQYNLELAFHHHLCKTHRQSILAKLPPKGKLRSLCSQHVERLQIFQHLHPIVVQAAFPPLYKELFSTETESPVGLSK

Test [11] has as its target human Peroxisome Proliferator-activated Receptor delta (PPARd), PPARD (gene 5467) (UniProt Q03181). The test is described as follows: ATG_PPARd_TRANS: Attagene TRANS-FACTORIAL HepG2 Assay for human Peroxisome Proliferator-activated Receptor delta (PPARd) (AID 2283002; active = hit-call score of the fitted dose curve at least 0.9, where 1 is the maximum). In outline:
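Read-out is induced reporter mRNA, quantified by RT-PCR with fluorescent labelling and capillary electrophoresis after 24 h dosing. Cells are HepG2 transiently carrying multiple GAL4-UAS reporter units driven by exogenous NR-GAL4 chimeras; DMSO serves as baseline.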

Test [12] addresses human Retinoic Acid Receptor beta (RARb), RARB (gene 5915) (UniProt P10826). The test is described as follows: ATG_RARb_TRANS: Attagene TRANS-FACTORIAL HepG2 Assay for human Retinoic Acid Receptor beta (AID 2283004; active = hit-call score of the fitted dose curve at least 0.9, where 1 is the maximum). The procedure, abridged: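 Induction of reporter mRNA from a chimeric RARb-Gal4 construct was measured by RT-PCR, FAM labelling, HpaI digestion and capillary electrophoresis. Measurements followed 24 h compound treatment of transiently transfected human HepG2 liver cells, with DMSO as baseline.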

The target of test [13] is Retinoic acid receptor alpha (Homo sapiens) (UniProt P10276). The test is described as follows: ATG_RARa_TRANS: Attagene TRANS-FACTORIAL HepG2 Assay for human Retinoic Acid Receptor alpha (RARa) (AID 2283005; active = hit-call score of the fitted dose curve at least 0.9, where 1 is the maximum). In outline: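 Reporter transcripts, measured by RT-PCR with fluorescent labeling and capillary electrophoresis after 24 h dosing, reflect activity of an exogenous human RARa–GAL4 fusion in transiently transfected HepG2. Fitted for increase relative to DMSO.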
Retinoic acid receptor alpha (Homo sapiens), sequence (P10276 whole entry, looked up, the tested form may be a part): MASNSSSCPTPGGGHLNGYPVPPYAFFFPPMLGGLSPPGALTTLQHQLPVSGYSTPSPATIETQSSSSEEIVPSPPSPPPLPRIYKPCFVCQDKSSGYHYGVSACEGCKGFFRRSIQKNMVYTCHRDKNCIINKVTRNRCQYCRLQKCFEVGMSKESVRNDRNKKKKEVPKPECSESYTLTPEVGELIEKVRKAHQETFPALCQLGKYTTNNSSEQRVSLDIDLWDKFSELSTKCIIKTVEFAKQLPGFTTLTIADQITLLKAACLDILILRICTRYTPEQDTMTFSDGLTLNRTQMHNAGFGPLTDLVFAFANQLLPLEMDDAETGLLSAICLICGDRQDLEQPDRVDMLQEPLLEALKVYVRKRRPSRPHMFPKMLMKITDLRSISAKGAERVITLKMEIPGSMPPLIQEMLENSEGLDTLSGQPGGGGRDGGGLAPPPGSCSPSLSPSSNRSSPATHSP

Inconclusive results are not listed. Active and inactive are the calls of the source. Rule for the calls, unless noted: active = hit-call score of the fitted dose curve at least 0.9, where 1 is the maximum; inactive = score below 0.9.

human Retinoic Acid Receptor gamma (RARg), RARG (gene 5916), sequence (P13631 whole entry, looked up, the tested form may be a part): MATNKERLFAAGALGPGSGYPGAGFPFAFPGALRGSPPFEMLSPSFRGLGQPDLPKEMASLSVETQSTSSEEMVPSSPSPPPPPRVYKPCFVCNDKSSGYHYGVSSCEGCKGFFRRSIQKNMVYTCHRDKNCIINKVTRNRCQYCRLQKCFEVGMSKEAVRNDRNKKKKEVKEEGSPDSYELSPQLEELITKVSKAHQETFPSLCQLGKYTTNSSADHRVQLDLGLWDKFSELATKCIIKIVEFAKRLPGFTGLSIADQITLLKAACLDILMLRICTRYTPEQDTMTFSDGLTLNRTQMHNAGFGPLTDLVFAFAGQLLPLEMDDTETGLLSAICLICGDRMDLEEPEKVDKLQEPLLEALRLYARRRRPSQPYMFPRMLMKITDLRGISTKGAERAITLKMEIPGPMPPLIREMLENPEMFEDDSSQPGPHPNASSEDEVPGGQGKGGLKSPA
Peroxisome proliferator-activated receptor gamma (Homo sapiens), sequence (P37231 whole entry, looked up): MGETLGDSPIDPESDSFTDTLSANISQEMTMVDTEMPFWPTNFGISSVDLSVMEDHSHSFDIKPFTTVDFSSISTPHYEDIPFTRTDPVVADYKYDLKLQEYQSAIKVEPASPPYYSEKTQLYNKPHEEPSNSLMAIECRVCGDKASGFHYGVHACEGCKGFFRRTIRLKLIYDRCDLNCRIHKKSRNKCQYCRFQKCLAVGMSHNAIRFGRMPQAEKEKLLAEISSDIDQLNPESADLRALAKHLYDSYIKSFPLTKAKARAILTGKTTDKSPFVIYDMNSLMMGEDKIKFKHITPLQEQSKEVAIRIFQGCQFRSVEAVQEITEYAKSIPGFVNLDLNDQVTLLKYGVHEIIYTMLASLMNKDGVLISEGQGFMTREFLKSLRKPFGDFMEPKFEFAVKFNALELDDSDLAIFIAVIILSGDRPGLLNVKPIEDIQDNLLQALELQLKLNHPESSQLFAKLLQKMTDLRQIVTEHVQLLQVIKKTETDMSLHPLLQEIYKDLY
Myc proto-oncogene protein (Homo sapiens), sequence (P01106 whole entry, looked up, the tested form may be a part): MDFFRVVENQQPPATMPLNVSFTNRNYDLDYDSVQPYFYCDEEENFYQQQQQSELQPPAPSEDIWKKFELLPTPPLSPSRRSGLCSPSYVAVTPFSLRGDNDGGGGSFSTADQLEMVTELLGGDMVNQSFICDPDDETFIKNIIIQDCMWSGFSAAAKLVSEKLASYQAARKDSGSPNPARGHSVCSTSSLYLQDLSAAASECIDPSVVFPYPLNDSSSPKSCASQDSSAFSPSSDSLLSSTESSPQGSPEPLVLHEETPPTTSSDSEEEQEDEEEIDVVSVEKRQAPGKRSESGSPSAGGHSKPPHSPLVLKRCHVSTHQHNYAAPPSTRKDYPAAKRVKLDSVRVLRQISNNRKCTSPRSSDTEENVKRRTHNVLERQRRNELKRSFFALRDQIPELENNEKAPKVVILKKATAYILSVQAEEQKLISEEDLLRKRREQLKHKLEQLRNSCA
human RAR-related Orphan Receptor beta (RORb), RORB (gene 6096), sequence (Q92753 whole entry, looked up, the tested form may be a part): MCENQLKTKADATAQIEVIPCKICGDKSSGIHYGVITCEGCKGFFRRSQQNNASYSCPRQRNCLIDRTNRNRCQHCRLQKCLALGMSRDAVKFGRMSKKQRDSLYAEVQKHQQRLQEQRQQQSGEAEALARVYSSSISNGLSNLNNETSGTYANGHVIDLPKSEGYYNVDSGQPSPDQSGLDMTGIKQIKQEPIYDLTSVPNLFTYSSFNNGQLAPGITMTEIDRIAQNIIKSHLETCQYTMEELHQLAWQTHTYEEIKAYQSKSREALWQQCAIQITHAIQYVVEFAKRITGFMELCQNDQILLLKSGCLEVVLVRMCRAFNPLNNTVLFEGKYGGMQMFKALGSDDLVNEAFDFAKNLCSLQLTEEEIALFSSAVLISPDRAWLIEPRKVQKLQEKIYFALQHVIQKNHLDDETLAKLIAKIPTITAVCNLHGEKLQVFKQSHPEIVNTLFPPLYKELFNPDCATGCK
Nuclear receptor subfamily 1 group I member 2 (Homo sapiens), sequence (O75469 whole entry, looked up, the tested form may be a part): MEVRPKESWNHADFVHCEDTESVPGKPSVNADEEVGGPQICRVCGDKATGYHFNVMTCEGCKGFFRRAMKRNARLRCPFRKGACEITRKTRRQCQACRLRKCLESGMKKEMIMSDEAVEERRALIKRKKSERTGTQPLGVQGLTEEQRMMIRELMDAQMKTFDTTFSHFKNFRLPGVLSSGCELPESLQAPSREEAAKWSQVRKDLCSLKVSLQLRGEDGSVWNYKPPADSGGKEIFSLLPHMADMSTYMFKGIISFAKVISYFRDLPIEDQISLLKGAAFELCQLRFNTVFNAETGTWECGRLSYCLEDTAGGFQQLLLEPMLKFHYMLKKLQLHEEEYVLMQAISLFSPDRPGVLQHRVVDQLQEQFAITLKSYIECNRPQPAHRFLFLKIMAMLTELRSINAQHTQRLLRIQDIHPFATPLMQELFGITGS
human Peroxisome Proliferator-activated Receptor delta (PPARd), PPARD (gene 5467), sequence (Q03181 whole entry, looked up, the tested form may be a part): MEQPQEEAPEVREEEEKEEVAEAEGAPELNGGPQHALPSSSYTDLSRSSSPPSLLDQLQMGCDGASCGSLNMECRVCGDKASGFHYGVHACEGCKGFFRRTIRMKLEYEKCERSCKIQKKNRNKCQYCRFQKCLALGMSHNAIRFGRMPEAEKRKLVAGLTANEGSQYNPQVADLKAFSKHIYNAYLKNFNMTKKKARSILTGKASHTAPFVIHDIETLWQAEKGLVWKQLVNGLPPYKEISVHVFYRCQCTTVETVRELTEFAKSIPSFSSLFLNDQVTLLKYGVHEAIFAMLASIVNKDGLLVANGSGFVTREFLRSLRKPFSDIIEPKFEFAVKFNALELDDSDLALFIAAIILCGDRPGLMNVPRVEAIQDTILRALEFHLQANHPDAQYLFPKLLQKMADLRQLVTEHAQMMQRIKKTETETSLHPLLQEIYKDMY
human Retinoic Acid Receptor beta (RARb), RARB (gene 5915), sequence (P10826 whole entry, looked up, the tested form may be a part): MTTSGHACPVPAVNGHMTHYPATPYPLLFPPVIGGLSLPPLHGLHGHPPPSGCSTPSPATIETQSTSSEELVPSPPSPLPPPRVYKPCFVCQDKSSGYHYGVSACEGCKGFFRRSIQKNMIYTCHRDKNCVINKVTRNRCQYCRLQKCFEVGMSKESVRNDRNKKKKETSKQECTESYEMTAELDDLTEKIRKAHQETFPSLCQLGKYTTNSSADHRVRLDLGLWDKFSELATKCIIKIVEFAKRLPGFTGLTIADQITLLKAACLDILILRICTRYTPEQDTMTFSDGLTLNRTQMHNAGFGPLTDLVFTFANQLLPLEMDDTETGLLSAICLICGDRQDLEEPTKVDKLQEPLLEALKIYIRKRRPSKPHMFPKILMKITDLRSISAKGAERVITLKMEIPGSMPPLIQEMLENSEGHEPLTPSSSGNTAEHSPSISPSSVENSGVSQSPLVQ

As for `Cc1cc(C)c(C)c(C)c1`, the compound was called inactive in test [1], in test [2], in [3], in [4], in test [5] and in test [6]. The outcome in [7], in [8], in test [9] and in test [10] was inactive.
Consider `CCCCCCOc1cc(C)c(O)c(C)c1C`, for which the compound was classed as inactive in test [1], in test [2], in [4], in [5], in [11] and in test [12]. Besides, the compound was called inactive in [13], in [7] and in [8]. Besides, the results for the AC50 in test [3] and in test [6] were 7.78 µM (active) and 11.1 µM (active), respectively.
With `CC=CC(=O)N(CC)c1ccccc1C`, the outcome in test [1], in [2], in test [3], in test [4], in test [5] and in test [12] was inactive. In addition, the compound was classed as inactive in test [6], in test [9] and in test [10].
Regarding `CC(=O)OCC(C)OC(C)=O` (stereo not given), the outcome in test [1], in [2], in test [3], in [4], in test [5] and in test [11] was inactive. In addition, the compound was classed as inactive in test [12], in [7], in test [9] and in test [10].
In the case of `Cc1cc(=O)n(-c2ccccc2)n1C`, the call in test [1], in [2], in test [3], in test [4], in test [5] and in test [7] was inactive. The compound was classed as inactive in [8], in test [9] and in test [10].
Turning to `CN(C)CCCN(C)C`, the outcome in test [1], in test [2], in test [3], in test [4], in test [5] and in test [11] was inactive. Besides, the compound was classed as inactive in test [12], in [13], in test [6], in test [7] and in test [9].
For `O=C(C(Cl)Cl)N1CCOC12CCCCC2`, the result in test [1], in test [4], in test [5], in test [11], in [6] and in [7] was inactive. For the same compound, the call in test [8] was inactive. For the same compound, the results for the AC50 in test [2] and in [3] were 8.87 µM (active) and 7.52 µM (active), respectively.
Turning to `COc1ccc([C@@H]2CC(=O)c3c(O)cc(O[C@@H]4O[C@H](CO[C@@H]5O[C@@H](C)[C@H](O)[C@@H](O)[C@H]5O)[C@@H](O)[C@H](O)[C@H]4O)cc3O2)cc1OC`, the outcome in test [1], in [2], in test [3], in test [4], in [5] and in test [6] was inactive. Also, the compound was called inactive in test [7], in [8] and in [10].
Turning to `Cc1ccc([N+](=O)[O-])cc1S(=O)(=O)O`, the compound was classed as inactive in test [1], in [3], in test [4], in [5], in [6] and in [7]. The outcome in test [9] and in [10] was inactive. Moreover, the AC50 in [2] is 165 µM (active).
As to `O=Cc1ccc(CO)o1`, the compound was classed as inactive in test [1], in test [2], in [3], in [4], in [5] and in [13]. The compound was called inactive in test [10].
For `CCCCCCC(O)CO` (stereo not given), the compound was called inactive in test [1], in test [2], in test [3], in test [4], in [5] and in test [11]. The result in [6], in test [8] and in test [10] was inactive.
As for `CCOC(=O)CC`, the result in [1], in test [2], in test [3], in test [4], in test [5] and in test [11] was inactive. Further, the result in test [7] was inactive.
